Structures are written as SMILES.

For this assay, the system named is Plasmodium falciparum. In words: GSK_TCMDC: Inhibition of Plasmodium falciparum Dd2 in whole red blood cells, using parasite LDH activity as an index of growth. Test compounds present at 2uM. In kind it is functional.
One may read the Inhibition as the change of the read-out against control, counted positive when it falls. A higher Inhibition goes with a response far below the control. In turn, `CN1CCN(c2ncnc3ccc(NC(=O)Nc4ccc(Cl)c(Cl)c4)cc23)CC1` had an Inhibition of 89%.
As for `O=C(NCc1ccc(Cl)c(Cl)c1)c1ccc(-c2nc3ccc(Cl)cc3[nH]2)cc1`, the figure is 22%; as for `C[C@H](Cc1ccc(CCc2ccc(C[C@@H](C)NC[C@H](O)c3cccc(Cl)c3)cc2)cc1)NC[C@H](O)c1cccc(Cl)c1.Cl`, 92%; as for `Cl.O=C(Nc1ccc2c(c1)CCN(C1CCC1)CC2)c1ccc(-c2cn3ccccc3n2)cc1`, 42%.
`CCCC(C)NC[C@@H](O)[C@H](Cc1ccccc1)NC(=O)c1cc(NCC)cc(N2CCCCS2(=O)=O)c1.Cl` (some centres undefined): the Inhibition was 98%.
`CC1CCN(Cc2c(O)ccc3c(CN4CCC(C)CC4)c(O)ccc23)CC1.Cl` displayed an Inhibition of 86%.
As for `COc1cc(Cc2cnc(N)nc2N)cc(OCCCCCCN)c1OC.Cl`, the figure is 0%; as for `CC1CCC(C(C)C)C(OC(=O)CSc2nnc3c(n2)[nH]c2ccccc23)C1` (centres undefined), 74%; as for `CCN(CC)CCCCCNc1c2ccc(Cl)cc2nc2ccc(OC)cc12.Cl`, 99%.
Compound `Cl.Nc1nc(N)c2c(ccc3nn(S(=O)(=O)N4CCCC4)cc32)n1` yielded an Inhibition of 0%.
The same measure for `Cc1cc2c3c(N)nc(N)nc3ccc2n1C`: 0%.
`Cc1ccc(Nc2nc(N)c3ccccc3n2)cc1.Cl` showed an Inhibition of 12%.
The same measure for `CC(C)(C)CCN1CCC(CNC(=O)c2cc(-c3cccc(C(F)(F)F)c3)cs2)C1.O=C(O)C(F)(F)F` (centres undefined): 13%; for `CC(C)[C@@H](C(=O)NCc1cccc(C(F)(F)F)c1)N1C(=O)CCC1C(=O)Nc1ccc([N+](=O)[O-])cc1` (some centres undefined): 2%.

Source of the values: ChEMBL document CHEMBL1157539, “Thousands of chemical starting points for antimalarial lead identification” (Nature, 2010).
